Where “and” joins values, the source holds several entries; their conditions need not be identical. Equal values may be shown once. Records with an inconclusive call do not appear. A structure can be active in one record and inactive in another. Calls of active or inactive are those of the source. Unless noted, calls follow the shape of the dose curve; as a rule, active = well fitted curve in the direction sought with a large enough effect in the repeat runs; inconclusive = weak or mixed curves; inactive = no such curve, though single readings can be large; an effect the other way counts as inactive or inconclusive.
Tests used:
[1] = qHTS assay to identify small molecule antagonists of the sonic hedgehog signaling (Shh) pathway (AID 1259369; calls by dose curve; also: nearly all actives have a fitted effect of over 45% in size)
Outline: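 Conditioned medium drives Shh signalling in 3T3Gli1-Luc cells; compounds in DMSO co-applied, 24hr at 37 C, then luciferase luminescence.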

[2] = qHTS assay to identify small molecule antagonists of the estrogen receptor beta (ER-beta) signaling pathway - cell viability counter screen (AID 1259382); also: series mostly up to about 92 µM; nearly all actives have a fitted effect of over 55% in size
Outline: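 Agonist-stimulated (1nM E2) ER-beta-UAS-bla HEK293T cells are incubated with library compounds for 16 hr at 37C. Cell viability is then assessed in the reporter-assay wells by adding CellTiter-Glo and reading luminescence after 30 min.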

[3] = molecular target: Estrogen receptor (Homo sapiens) (UniProt P03372); assay: qHTS assay to identify small molecule agonists of the estrogen receptor alpha (ER-alpha) signaling pathway in the presence of an antagonist (AID 1259383; calls by dose curve; also: nearly all actives have a fitted effect of over 15% in size; also: potency is read from the fitted curve at half-maximal effect; as to activation: top concentration of the series differs between compounds)
Sequence of Estrogen receptor (Homo sapiens) (P03372 whole entry, looked up): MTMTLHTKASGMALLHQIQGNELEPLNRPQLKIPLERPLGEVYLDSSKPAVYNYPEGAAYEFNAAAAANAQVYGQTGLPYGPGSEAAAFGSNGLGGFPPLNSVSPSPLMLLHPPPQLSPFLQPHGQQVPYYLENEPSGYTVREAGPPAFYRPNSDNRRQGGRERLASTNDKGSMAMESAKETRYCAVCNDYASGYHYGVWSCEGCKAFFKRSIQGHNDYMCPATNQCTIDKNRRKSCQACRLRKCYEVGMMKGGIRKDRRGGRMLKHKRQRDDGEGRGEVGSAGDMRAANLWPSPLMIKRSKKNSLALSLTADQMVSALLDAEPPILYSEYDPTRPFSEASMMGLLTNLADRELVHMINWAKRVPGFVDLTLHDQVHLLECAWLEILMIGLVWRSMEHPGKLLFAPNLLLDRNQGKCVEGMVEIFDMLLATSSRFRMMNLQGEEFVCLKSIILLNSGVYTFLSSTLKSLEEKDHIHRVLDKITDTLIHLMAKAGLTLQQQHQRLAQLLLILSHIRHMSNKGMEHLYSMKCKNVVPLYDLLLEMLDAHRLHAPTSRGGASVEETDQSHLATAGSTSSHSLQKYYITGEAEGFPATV
Outline: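 Using VM7Luc4E2 cells seeded 24hr before treatment, antagonist ICI-182,780 (10.0nM final) was added, followed by compounds at 15 concentrations. Plates incubated 22hr; ONE-Glo luminescence quantified reporter activity.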

[4] = qHTS assay to identify small molecule agonists or antagonists of the thyroid stimulating hormone receptor (TSHR) signaling pathway - wild type cell line counter screen (AID 1259384; calls by dose curve)
Outline: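 Counter screen in untransfected Hek293: compounds (15-point titration, triplicate) plus phosphodiesterase inhibitor Ro20-1724 added after 18 h plating; 30 min RT. Intracellular cAMP via competitive d2/cryptate immunoassay, 1 h incubation.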

[5] = molecular target: Thyrotropin receptor (Homo sapiens) (UniProt P16473); assay: qHTS assay to identify small molecule antagonists of the thyroid stimulating hormone receptor (TSHR) signaling pathway (AID 1259385; calls by dose curve; also: nearly all actives have a fitted effect of over 20% in size)
Sequence of Thyrotropin receptor (Homo sapiens) (P16473 whole entry, looked up): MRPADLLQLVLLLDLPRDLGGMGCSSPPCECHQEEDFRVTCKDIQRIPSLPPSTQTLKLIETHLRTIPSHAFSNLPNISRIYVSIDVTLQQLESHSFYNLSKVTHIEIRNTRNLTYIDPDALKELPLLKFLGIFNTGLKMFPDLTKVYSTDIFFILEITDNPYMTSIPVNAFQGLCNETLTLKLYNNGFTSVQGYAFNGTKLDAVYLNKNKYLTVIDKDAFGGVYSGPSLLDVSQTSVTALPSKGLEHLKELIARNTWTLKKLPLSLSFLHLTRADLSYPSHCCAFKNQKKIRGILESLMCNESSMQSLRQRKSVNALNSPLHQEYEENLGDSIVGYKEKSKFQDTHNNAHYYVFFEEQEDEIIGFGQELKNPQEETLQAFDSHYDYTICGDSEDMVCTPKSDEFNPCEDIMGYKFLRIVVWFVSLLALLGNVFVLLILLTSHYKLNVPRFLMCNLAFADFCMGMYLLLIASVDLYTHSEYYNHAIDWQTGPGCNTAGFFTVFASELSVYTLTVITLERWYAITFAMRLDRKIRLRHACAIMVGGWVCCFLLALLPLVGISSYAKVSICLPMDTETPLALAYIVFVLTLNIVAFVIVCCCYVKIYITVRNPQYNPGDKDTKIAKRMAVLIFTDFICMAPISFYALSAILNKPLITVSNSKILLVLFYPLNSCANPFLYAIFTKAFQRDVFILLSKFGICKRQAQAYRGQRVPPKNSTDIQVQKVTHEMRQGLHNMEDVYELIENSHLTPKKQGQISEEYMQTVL
Outline: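 Antagonist mode: compound-treated TSHR-expressing HEK293 cells were stimulated with 1.5 ng/mL TSH (final) in presence of Ro20-1724 for 30 min at RT. HTRF cAMP detection after 1 h; each compound tested at 15 concentrations, triplicate.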

[6] = qHTS assay to identify small molecule agonists of the estrogen receptor alpha (ER-alpha) signaling pathway in the presence of an antagonist - cell viability counter screen (AID 1259386);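 also: series mostly up to about 92 µM; cells exposed to compounds for 22 h at 37 °C before the viability read; nearly all actives have a fitted effect of over 30% in size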
Outline: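 ICI-182,780 at 10.0nM final accompanies the compound titration (15 concentrations, 22hr, 37C) on VM7Luc4E2 cells. The CellTiter-Fluor fluorescence readout runs in the same wells as the luciferase assay.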

[7] = molecular target: Progesterone receptor (Homo sapiens) (UniProt P06401); assay: qHTS assay to identify small molecule agonists of the progesterone receptor (PR) signaling pathway (AID 1346784; calls by dose curve; also: nearly all actives have a fitted effect of over 30% in size)
Sequence of Progesterone receptor (Homo sapiens) (P06401 whole entry, looked up): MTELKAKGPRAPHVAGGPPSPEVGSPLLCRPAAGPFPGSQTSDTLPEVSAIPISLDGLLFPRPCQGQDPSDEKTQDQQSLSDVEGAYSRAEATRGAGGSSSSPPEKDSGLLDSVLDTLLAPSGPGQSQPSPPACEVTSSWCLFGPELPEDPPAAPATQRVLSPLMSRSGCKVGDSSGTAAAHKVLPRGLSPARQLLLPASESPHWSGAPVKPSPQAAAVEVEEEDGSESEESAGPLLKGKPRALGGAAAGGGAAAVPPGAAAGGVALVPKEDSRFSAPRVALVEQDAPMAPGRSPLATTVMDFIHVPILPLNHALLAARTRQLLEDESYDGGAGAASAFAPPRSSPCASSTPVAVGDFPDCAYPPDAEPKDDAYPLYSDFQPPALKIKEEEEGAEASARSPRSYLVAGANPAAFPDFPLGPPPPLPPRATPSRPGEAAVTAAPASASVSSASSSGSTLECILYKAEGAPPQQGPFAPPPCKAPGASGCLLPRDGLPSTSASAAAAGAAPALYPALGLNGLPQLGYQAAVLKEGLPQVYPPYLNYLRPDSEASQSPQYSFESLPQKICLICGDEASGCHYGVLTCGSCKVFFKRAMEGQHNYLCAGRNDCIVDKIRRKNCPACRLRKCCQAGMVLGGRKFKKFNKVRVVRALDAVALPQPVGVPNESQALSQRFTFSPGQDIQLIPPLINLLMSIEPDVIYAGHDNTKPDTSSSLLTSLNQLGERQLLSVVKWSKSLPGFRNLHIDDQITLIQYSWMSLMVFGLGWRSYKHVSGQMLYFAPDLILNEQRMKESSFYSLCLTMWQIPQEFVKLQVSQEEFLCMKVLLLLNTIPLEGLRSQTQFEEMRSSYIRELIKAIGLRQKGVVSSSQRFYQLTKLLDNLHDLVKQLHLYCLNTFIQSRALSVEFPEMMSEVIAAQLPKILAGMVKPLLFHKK
Outline: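 PR-UAS-bla HEK 293T cells (beta-lactamase reporter under UAS) in 2% charcoal-stripped FBS, dosed with 23 nL compound after 6 hr, incubated 16hr at 37C. LiveBLAzer B/G FRET substrate added, fluorescence read after 2 hours.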

[8] = molecular target: Progesterone receptor (Homo sapiens) (UniProt P06401); assay: qHTS assay to identify small molecule antagonists of the progesterone receptor (PR) signaling pathway (AID 1346795; active = well fitted inhibition curve with a large enough effect in the signal ratio in the repeat runs, not every such curve was filed as active; the % refers to the signal ratio)
Outline: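 PR-UAS-bla HEK293T cells with beta-lactamase reporter under UAS control, in 2% charcoal-stripped FBS, treated with compounds plus 1 nM promegestone (R5020, final) for 16 hr at 37C. Read-out: FRET beta-lactamase substrate fluorescence after 2 hr at room temperature.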

[9] = qHTS assay to identify small molecule antagonists of the progesterone receptor (PR) signaling pathway - cell viability counter screen (AID 1346798); also: series mostly up to about 92 µM; nearly all actives have a fitted effect of over 50% in size
Outline: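 PR-UAS-bla HEK293T cells, 3,000/well in 2% charcoal-stripped FBS medium, dosed with compounds plus R5020 agonist and incubated 16 h at 37C. Viability then measured in the same wells by CellTiter-Glo luminescence after 30 min at RT.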

[10] = qHTS assay to identify small molecule agonists of the progesterone receptor (PR) signaling pathway - cell viability counter screen (AID 1346799; calls by dose curve; also: nearly all actives have a fitted effect of over 45% in size)
Outline: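 Counter screen in the PR-UAS-bla HEK293T wells (2% charcoal-stripped FBS, 16 h compound exposure at 37 C) after the bla read. CellTiter-Glo added, 30 min at room temperature, luminescence read as cell viability.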

[11] = qHTS assay to identify small molecule antagonists of the TGF-beta/Smad signaling pathway - cell viability counter screen (AID 1346824); also: nearly all actives have a fitted effect of over 50% in size
Outline: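 Cytotoxicity counter-screen run in the same wells as the beta-lactamase Smad reporter read: CellTiter-Glo luminescence after 30 min at room temperature. HEK 293T SBE-bla cells had 5 hr compound exposure at 37 C with TGF-beta1 (0.25 ng/mL stock).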

[12] = qHTS assay to identify small molecule agonists of the TGF-beta/Smad signaling pathway - cell viability counter screen (AID 1346829); also: top concentration of the series differs between compounds; nearly all actives have a fitted effect of over 45% in size
Outline: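 Luminescence from CellTiter-Glo, read after a 30 min room-temperature incubation, gives cell viability of SBE-bla HEK 293T cells treated 5 hr with compounds at 37 C.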

[13] = qHTS assay to identify small molecule agonists of the TGF-beta/Smad signaling pathway (AID 1346859; active = well fitted activation curve with a large enough effect in the signal ratio in the repeat runs, not every such curve was filed as active; the % refers to the signal ratio; also: series mostly up to about 77 µM)
Outline: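 SBE-bla HEK293T cells plated overnight, then compound exposure for 5 h at 37 C. Beta-lactamase reporter read with LiveBLAzer B/G FRET substrate after 2 h at room temperature, fluorescence at 405 nm excitation, 460/530 nm emission.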

[14] = molecular target: Thyrotropin-releasing hormone receptor (Homo sapiens) (UniProt P34981); assay: qHTS assay to identify small molecule antagonists of the thyrotropin-releasing hormone receptor (TRHR) signaling pathway (AID 1346877; active = well fitted inhibition curve with a large enough effect in the repeat runs, not every such curve was filed as active; also: series mostly up to about 51 µM)
Sequence of Thyrotropin-releasing hormone receptor (Homo sapiens) (P34981 whole entry, looked up): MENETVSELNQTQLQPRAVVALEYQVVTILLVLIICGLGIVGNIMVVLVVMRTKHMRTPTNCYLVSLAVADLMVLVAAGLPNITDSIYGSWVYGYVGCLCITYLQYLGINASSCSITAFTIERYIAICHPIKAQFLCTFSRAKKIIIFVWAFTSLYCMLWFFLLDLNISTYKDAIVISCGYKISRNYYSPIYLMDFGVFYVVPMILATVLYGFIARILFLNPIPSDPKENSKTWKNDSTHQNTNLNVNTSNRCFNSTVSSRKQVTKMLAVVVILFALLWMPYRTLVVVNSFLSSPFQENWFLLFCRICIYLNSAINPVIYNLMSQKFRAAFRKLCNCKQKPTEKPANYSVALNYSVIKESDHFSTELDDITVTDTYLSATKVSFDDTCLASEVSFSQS
Outline: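 Screening used HEK293 cells engineered with TRHR, with a brief 5 min room-temperature compound exposure preceding addition of TRH to 1 nM. The read-out was kinetic calcium-dye fluorescence, concentration-response from 15 doses in triplicate.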

[15] = molecular target: Thyrotropin-releasing hormone receptor (Homo sapiens) (UniProt P34981); assay: qHTS assay to identify small molecule agonists of the thyrotropin-releasing hormone receptor (TRHR) signaling pathway (AID 1346891; calls by dose curve; also: series mostly up to about 58 µM)
Outline: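 HEK293 cells expressing TRHR plated 18 h at 37 C/5% CO2, calcium dye-loaded 2 h at 37 C, then compound added (agonist mode); kinetic calcium fluorescence read 3 min at 1 s intervals; 15 concentrations in triplicate.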

[16] = molecular target: Estrogen receptor beta (Homo sapiens) (UniProt Q92731); assay: qHTS assay to identify small molecule agonists of the estrogen receptor beta (ER-beta) signaling pathway (AID 1259377; active = well fitted activation curve with a large enough effect in the signal ratio in the repeat runs, not every such curve was filed as active; the % refers to the signal ratio)
Sequence of Estrogen receptor beta (Homo sapiens) (Q92731 whole entry, looked up): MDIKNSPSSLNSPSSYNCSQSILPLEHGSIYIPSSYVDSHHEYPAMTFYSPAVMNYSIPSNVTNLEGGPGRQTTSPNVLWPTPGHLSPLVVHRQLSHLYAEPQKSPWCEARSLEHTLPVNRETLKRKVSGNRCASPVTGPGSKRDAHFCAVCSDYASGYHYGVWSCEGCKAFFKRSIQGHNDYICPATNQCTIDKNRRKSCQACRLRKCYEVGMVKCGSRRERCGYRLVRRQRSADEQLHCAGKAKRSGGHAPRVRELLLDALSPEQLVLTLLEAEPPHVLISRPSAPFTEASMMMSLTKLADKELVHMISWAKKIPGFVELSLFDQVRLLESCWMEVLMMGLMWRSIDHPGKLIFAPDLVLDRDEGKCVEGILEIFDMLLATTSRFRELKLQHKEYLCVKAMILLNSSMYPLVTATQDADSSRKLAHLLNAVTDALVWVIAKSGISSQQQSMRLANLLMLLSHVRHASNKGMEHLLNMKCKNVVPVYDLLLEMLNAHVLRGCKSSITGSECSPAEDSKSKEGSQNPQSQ
Outline: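 ER-beta-UAS-bla HEK293T cells in medium with 2% charcoal-stripped FBS were exposed to compounds for 16 h at 37C. Beta-lactamase reporter activity was read as fluorescence after 2 h with LiveBLAzer B/G FRET substrate at room temperature.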

[17] = molecular target: Estrogen receptor beta (Homo sapiens) (UniProt Q92731); assay: qHTS assay to identify small molecule antagonists of the estrogen receptor beta (ER-beta) signaling pathway (AID 1259378; active = well fitted inhibition curve with a large enough effect in the signal ratio in the repeat runs, not every such curve was filed as active; the % refers to the signal ratio)
Outline: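 Antagonist mode: compounds added to beta-lactamase reporter HEK293T ER-beta-UAS cells stimulated with E2 (1nM final), 16 hr at 37C. LiveBLAzer B/G FRET substrate, 2 hours room temperature, fluorescence read-out.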

[18] = qHTS assay to identify small molecule agonists of the androgen receptor (AR) signaling pathway in the presence of an antagonist - cell viability counter screen (AID 1259379);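 also: MDA-kb2 human breast cancer cells carrying an MMTV luciferase reporter; series mostly up to about 92 µM; nearly all actives have a fitted effect of over 25% in size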
Outline: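 A CellTiter-Fluor read-out measured viability of MDA-kb2 reporter cells (MMTV promoter with AR and GR response elements). Treatment: nilutamide 3.0uM final with compounds at 15 concentrations, 16 hr, 37C, 0% CO2.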

[19] = qHTS assay to identify small molecule agonists of the estrogen receptor beta (ER-beta) signaling pathway - cell viability counter screen (AID 1259380); also: nearly all actives have a fitted effect of over 30% in size; also: potency is read from the fitted curve at half-maximal effect
Outline: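 Cells used were ER-beta-UAS-bla HEK293T in medium with 2% charcoal-stripped FBS. They were treated for 16 hr at 37C. Viability came from CellTiter-Glo luminescence.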

[20] = molecular target: Androgen receptor (Homo sapiens) (UniProt P10275); assay: qHTS assay to identify small molecule agonists of the androgen receptor (AR) signaling pathway in the presence of an antagonist (AID 1259381; calls by dose curve; also: nearly all actives have a fitted effect of over 15% in size)
Sequence of Androgen receptor (Homo sapiens) (P10275 whole entry, looked up): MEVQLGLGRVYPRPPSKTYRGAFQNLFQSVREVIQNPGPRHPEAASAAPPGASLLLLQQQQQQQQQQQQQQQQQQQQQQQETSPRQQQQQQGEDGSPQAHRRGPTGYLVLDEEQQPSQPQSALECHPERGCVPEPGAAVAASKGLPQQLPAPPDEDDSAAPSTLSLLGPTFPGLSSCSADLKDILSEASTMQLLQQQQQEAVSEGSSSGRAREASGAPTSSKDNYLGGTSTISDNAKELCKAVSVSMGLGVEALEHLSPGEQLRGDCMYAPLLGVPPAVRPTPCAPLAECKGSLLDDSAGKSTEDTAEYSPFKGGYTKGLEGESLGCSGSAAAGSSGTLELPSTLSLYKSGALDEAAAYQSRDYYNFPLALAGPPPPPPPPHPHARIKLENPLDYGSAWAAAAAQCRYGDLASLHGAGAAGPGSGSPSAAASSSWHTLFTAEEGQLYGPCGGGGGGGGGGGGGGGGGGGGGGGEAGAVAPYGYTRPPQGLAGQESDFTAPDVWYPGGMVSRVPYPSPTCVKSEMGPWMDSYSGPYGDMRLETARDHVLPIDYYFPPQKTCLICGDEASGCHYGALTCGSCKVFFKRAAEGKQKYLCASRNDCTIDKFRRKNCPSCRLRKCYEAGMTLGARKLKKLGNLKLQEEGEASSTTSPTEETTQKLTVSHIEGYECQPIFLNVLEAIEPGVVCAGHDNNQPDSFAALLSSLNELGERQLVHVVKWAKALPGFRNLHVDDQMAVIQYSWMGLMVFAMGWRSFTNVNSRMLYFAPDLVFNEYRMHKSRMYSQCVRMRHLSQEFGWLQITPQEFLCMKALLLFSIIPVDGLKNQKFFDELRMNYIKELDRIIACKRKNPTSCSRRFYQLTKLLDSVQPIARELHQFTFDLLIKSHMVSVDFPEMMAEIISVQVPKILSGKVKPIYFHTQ
Outline: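 Using human MDA-kb2 cells with an MMTV promoter–luciferase construct (AR and GR response elements), agonist activity is scored under 3.0uM nilutamide (final) co-treatment; 16hr incubation, 37C, luminescence readout via ONE-Glo.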

Measured: Potency

Cc1ccc2ncccc2c1
not listed: [16] | [17] | [18] | [19] | [20]
inactive: all other assays above

COc1ccc(N)c(C)c1
not listed: [1] | [14] | [15] | [19] | [20]
inactive: all other assays above

COc1ccc(C)cc1N
not listed: [16] | [17]
inactive: all other assays above

CCCOC(=O)c1ccccc1
not listed: [3] | [16] | [17] | [20]
inactive: all other assays above

CCCCCCO
not listed: [16] | [17] | [18] | [20]
inactive: all other assays above

CC(C)OC(=O)COc1ccc(Cl)cc1Cl
not listed: [14] | [15] | [16] | [17] | [18] | [20]
inactive: all other assays above

CC(=O)CC(C)(C)O
not listed: [8] | [17] | [18]
inactive: all other assays above

COC(=O)c1cccnc1
not listed: [3] | [14] | [15] | [16] | [17]
inactive: all other assays above

CC1(C)NC(=O)NC1=O
not listed: [7] | [8] | [16] | [17] | [20]
inactive: all other assays above

O=C(O)/C=C/C(=O)O
not listed: [1] | [3] | [17] | [20]
inactive: all other assays above

CN(C)c1ccc(O)c2c1C[C@H]1C[C@H]3[C@H](N(C)C)C(=O)C(C(N)=O)=C(O)[C@@]3(O)C(=O)C1=C2O
inactive and 2.66 µM (active): [3]
86.3 µM (active) and inactive: [19]
not listed: [1] | [17] | [18] | [20]
inactive: all other assays above

From PubChem BioAssay (Tox21)
